The text below walks through data of PubChem BioAssay (NCI).

Values joined by “and” are separate entries in the source; they are usually repeats but may differ in a detail not shown here. Identical values can stand only once. This is part of a sample that, as a whole, favours compounds with a hit. Of some 83,000 tested, about 20% had one in any assay.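 Negative percent growth values reflect cell death: -40 means 40% of the cells present at the start died, and -100 means all died.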 Unmarked numbers belong to inactive results. Active and inactive are the calls of the source. The calls were made as follows: active = growth percent below 10; inactive = the rest.

Some test systems named below: SR leukemia; RPMI-8226 leukemia; OVCAR-8 ovarian; OVCAR-5 ovarian; OVCAR-4 ovarian; SK-OV-3 ovarian; IGROV1 ovarian; OVCAR-3 ovarian; HS 578T breast; NCI/ADR-RES ovarian.
Holding throughout (experiment): NCI-60 one-dose screen, 48 h (100 = growth as untreated, 0 = no growth, -100 = all killed)
What all share (conditions): 10 µM unless noted

For `[2H]C([2H])([2H])Oc1cccc(/C=C/C(=O)/C=C(/C=C/c2cccc(OC([2H])([2H])[2H])c2OC([2H])([2H])[2H])OB(F)F)c1OC([2H])([2H])[2H]`, the growth was 23.3% in the assay with SR leukemia; 46% with RPMI-8226 leukemia; 20.6% with OVCAR-8 ovarian; 106% in the assay on OVCAR-5 ovarian; 71.5% in the assay on OVCAR-4 ovarian; 105% in the assay on SK-OV-3 ovarian. The growth is 73.3% with IGROV1 ovarian, 39.2% in the assay on OVCAR-3 ovarian, 91.9% with HS 578T breast and 50.6% in the assay with NCI/ADR-RES ovarian.

As for `Oc1ccccc1C=Nc1ccc(N2CCN(c3ccccc3)CC2)cc1`, the growth in the assay on SR leukemia was 98%; in the assay on RPMI-8226 leukemia, 91%; in the assay with OVCAR-8 ovarian, 96.9%; in the assay on OVCAR-5 ovarian, 109%; in the assay on OVCAR-4 ovarian it was 91%; in the assay with SK-OV-3 ovarian it was 64.6%. Moreover, the growth in the assay with IGROV1 ovarian was 103%; in the assay on OVCAR-3 ovarian, 100%; with HS 578T breast it was 105%; in the assay on NCI/ADR-RES ovarian, 92.6%.

Take `COc1cc(C(=O)c2ccccc2C(=O)O)c(OC)c2c1CCCC2`: the growth in the assay on SR leukemia was 67.3% and 94.9%; with RPMI-8226 leukemia, 108% and 93.7%; in the assay with OVCAR-8 ovarian, 104% and 101%; with OVCAR-5 ovarian, 112% and 106%; with OVCAR-4 ovarian it was 99.3% and 98.9%; in the assay on SK-OV-3 ovarian, 113% and 106%. Further, the growth is 127% and 105% in the assay with IGROV1 ovarian; 93.3% and 105% in the assay on OVCAR-3 ovarian; 103% and 112% in the assay with HS 578T breast; 103% and 104% with NCI/ADR-RES ovarian.

On to `COc1ccc(/C=N\Nc2nc(SCC(C)C)nc(-c3ccc(OC)cc3)c2C#N)cc1`, for which the growth was 50.3% in the assay on SR leukemia; 54.6% with RPMI-8226 leukemia; 39.2% in the assay on OVCAR-8 ovarian; 55.5% in the assay with OVCAR-5 ovarian; -60.3% (active) in the assay with OVCAR-4 ovarian; -16.6% (active) with SK-OV-3 ovarian. The growth in the assay with IGROV1 ovarian was -16.3% (active); in the assay on OVCAR-3 ovarian, 9.64% (active); in the assay on HS 578T breast, 8.52% (active); in the assay on NCI/ADR-RES ovarian, 42.2%.

With `CCN1C(=S)N(CC)C2C1NC(=S)N2/N=C/C=C/c1ccccc1` (stereo not given), the growth in the assay on SR leukemia was 20%; with RPMI-8226 leukemia it was 41.4%; with OVCAR-8 ovarian, 41.6%; in the assay with OVCAR-5 ovarian, 54.5%; in the assay with OVCAR-4 ovarian, 61%; in the assay on SK-OV-3 ovarian it was 35.5%. Further, the growth with IGROV1 ovarian is 37.9%; with OVCAR-3 ovarian it was 3.77% (active); in the assay with HS 578T breast it was 12.1%; with NCI/ADR-RES ovarian, 15.4%.

As for `Cc1ccc(C(=O)c2ccc(CC(=O)N=Nc3c(O)[nH]c4ccc(OC(F)(F)F)cc34)n2C)cc1`, the growth is 102% in the assay with SR leukemia; 102% in the assay on RPMI-8226 leukemia; 94% in the assay with OVCAR-8 ovarian; 100% in the assay with OVCAR-5 ovarian; 118% with OVCAR-4 ovarian; 96.9% in the assay on SK-OV-3 ovarian. The growth was 85.2% in the assay on IGROV1 ovarian, 117% in the assay on OVCAR-3 ovarian, 94.5% in the assay on HS 578T breast and 92.4% in the assay with NCI/ADR-RES ovarian.

Consider `CC/C=C\C/C=C\C[C@H](O)C/C=C1/C(=O)C=C[C@@H]1C/C=C\CCCC(=O)OC`, for which the growth is 0.0807% (active) in the assay with SR leukemia; -8.73% (active) with RPMI-8226 leukemia; 7.41% (active) with OVCAR-8 ovarian; 11% with OVCAR-5 ovarian; 28.2% in the assay on OVCAR-4 ovarian; 24.2% with SK-OV-3 ovarian. For the same compound, the growth in the assay with IGROV1 ovarian is -28.9% (active); in the assay on OVCAR-3 ovarian it was -40.1% (active); in the assay with HS 578T breast, 32.6%; with NCI/ADR-RES ovarian, 12.1%.

With `CCCCC1COc2cccc3c2N1C=C/C3=C\C(=O)N(C)c1cccc(Cl)c1` (stereo not given), the growth in the assay on SR leukemia is 94.9%; in the assay with RPMI-8226 leukemia, 92.3%; with OVCAR-8 ovarian, 97.1%; with OVCAR-5 ovarian, 102%; in the assay on OVCAR-4 ovarian, 72.8%; with SK-OV-3 ovarian, 95.3%. Further, the growth was 103% with IGROV1 ovarian, 96.4% in the assay with OVCAR-3 ovarian, 99.8% with HS 578T breast and 97.7% in the assay with NCI/ADR-RES ovarian.

For `O=C1c2cc3c(cc2-c2c1c1ccc(Cl)cc1c(=O)n2CCCn1ccnc1)OCO3`, the growth in the assay with SR leukemia was -19.4% (active); in the assay on RPMI-8226 leukemia it was -23.6% (active); in the assay with OVCAR-8 ovarian it was 11.4%; with OVCAR-5 ovarian it was 3.22% (active); in the assay with OVCAR-4 ovarian, 13.7%; in the assay on SK-OV-3 ovarian, 8.75% (active). The growth in the assay on IGROV1 ovarian is 28.3%; with OVCAR-3 ovarian, -5.45% (active); in the assay on HS 578T breast it was 46.3%; in the assay with NCI/ADR-RES ovarian, -26.4% (active).

On to `O=C1/C(=C/c2ccc(-c3ccccc3C(F)(F)F)o2)SC(=S)N1CCc1ccc(O)cc1`, for which the growth was 14.2% in the assay on SR leukemia; 69.8% in the assay with RPMI-8226 leukemia; 57.6% in the assay with OVCAR-8 ovarian; 77.4% in the assay on OVCAR-5 ovarian; 44.8% in the assay on OVCAR-4 ovarian; 64% in the assay with SK-OV-3 ovarian. In addition, the growth in the assay with IGROV1 ovarian was 12.5%; in the assay on OVCAR-3 ovarian it was 43.4%; with HS 578T breast, 47.7%; in the assay with NCI/ADR-RES ovarian it was 43.9%.

On to `N=C(N)c1ccc(-c2ccc(-c3ccc(Cl)c(Cl)c3)s2)cc1`, for which the growth was 5.08% (active) in the assay on SR leukemia; -15.6% (active) in the assay on RPMI-8226 leukemia; -17% (active) in the assay with OVCAR-8 ovarian; 15.2% in the assay with OVCAR-5 ovarian; -16.2% (active) in the assay with OVCAR-4 ovarian; 94.6% with SK-OV-3 ovarian. Moreover, the growth with IGROV1 ovarian is -49.5% (active); in the assay with OVCAR-3 ovarian, -87.9% (active); in the assay with HS 578T breast it was 94%; in the assay with NCI/ADR-RES ovarian, 83.5%.

Consider `CCN1CCN(C(=O)[C@]23CC[C@@H](C)[C@H](C)[C@@H]2C2=CC[C@@H]4[C@@]5(C)CCC(=O)C(C)(C)[C@@H]5CC[C@@]4(C)[C@]2(C)CC3)CC1`, for which the growth in the assay with SR leukemia is -13.4% (active); with RPMI-8226 leukemia, -34.4% (active); in the assay with OVCAR-8 ovarian, 16.5%; in the assay with OVCAR-5 ovarian, -3.73% (active); in the assay with OVCAR-4 ovarian it was 18%; with SK-OV-3 ovarian, 16.2%. Further, the growth is 14.7% in the assay with IGROV1 ovarian, 16.6% with OVCAR-3 ovarian, -1.77% (active) with HS 578T breast and 9.16% (active) in the assay with NCI/ADR-RES ovarian.
